Screening data as filed in PubChem.
Most compounds without a hit are left out; they make up all but 12% or so of the library.
Shiga inhibitor: A qHTS for Small Molecule Inhibitors of Shiga Toxin | Vero cells, Shiga toxin protein synthesis inhibition reporter | inhibition, % at 38.7 µM | 9.2% of 290,000 active | AID 2315, 2010; in the data active means inhibition mostly above about 28%, no sharp cut-off; inactive means mostly below about 43%
Marburg entry inh: qHTS for inhibitors of binding or entry into cells for Marburg Virus. AID 540276, 2011. 1.8% of 300,000 active. Potency, µM (doses to about 37.8 µM), most hits filed as inhibitors. Marburg virus pseudotyped entry inhibition, cell reporter; calls by dose curve; tested in HEK293 cells
Cycloheximide cs: Cycloheximide Counterscreen for Small Molecule Inhibitors of Shiga Toxin. cell reporter, cycloheximide protein synthesis inhibition counterscreen. max response, %. 12% of 300,000 active. AID 2314, 2010; in the data active means max response mostly above about 13%, no sharp cut-off; inactive means mostly below about 14%; further: read at 38.3 µM for the half of the compounds with a filed dose
LASV entry inh: qHTS for Inhibitors of binding or entry into cells for Lassa Virus; Potency, µM (series often up to 37.9 µM), hits mostly inhibitors; Lassa virus pseudotype entry inhibition, cell reporter; 1.2% of 300,000 active; calls by dose curve; tested in HEK293 cells; further: nearly all actives have a fitted effect of over 50% in size
Each line names hits and unclear results; the compound was inactive in the other large screens.

NC(=O)c1nc(-c2cccs2)nc2c1[nH]c(=O)n2-c1ccc(F)cc1	none (no result: Marburg entry inh, LASV entry inh)
CCCCc1cn([C@@H](CCCCNC(=O)OC(C)(C)C)C(=O)N2CCN(C(=O)OC(C)(C)C)CC2)nn1	none (no result: Marburg entry inh, LASV entry inh)
COc1ccc(-c2nn3c(-c4ccc(C)cc4)nnc3c3ccccc23)cc1	none (no result: Shiga inhibitor, Cycloheximide cs)
Nc1c(Cl)ncnc1N/N=C/c1ccnc2ccccc12	none
O=C(Oc1ccc(-c2cnc3ccccc3n2)cc1)c1ccc(Cl)c([N+](=O)[O-])c1	Shiga inhibitor 47.7, Cycloheximide cs 36.8
O=C(OCc1nc2ccccc2s1)C1CCN(S(=O)(=O)c2cccs2)CC1	Shiga inhibitor 97, Cycloheximide cs 35, LASV entry inh inconclusive
Cc1ccnc(Nc2nc(-c3ccc(O)cc3O)cs2)c1	Shiga inhibitor 22.2, Cycloheximide cs 24.8 (no result: Marburg entry inh, LASV entry inh)
O=c1c2ccccc2nnn1-c1ccccc1	none (no result: Shiga inhibitor, Cycloheximide cs)
Cc1ccc(NC(=O)c2cc3c(s2)CCCC3)cc1S(=O)(=O)Nc1ccccc1Cl	Marburg entry inh inconclusive, LASV entry inh 11.2µM
COc1cc(C(=O)NCc2nnc(SCC(=O)N3CCOCC3)o2)cc(OC)c1OC	none
c1ccc(SCc2nc3ccccc3[nH]2)cc1	Shiga inhibitor 162.7, Marburg entry inh inconclusive, Cycloheximide cs 40.7
NC(=O)c1ccccc1NC(=O)/C=C/c1c(Cl)cccc1Cl	Shiga inhibitor 143, Marburg entry inh inconclusive, Cycloheximide cs 27
CCC(C)NC(=O)C1CN(S(=O)(=O)c2ccccc2)CCN1S(=O)(=O)c1ccccc1 (centres undefined)	Cycloheximide cs 25
O=C(Cn1cncn1)N/N=C/c1ccccc1O	Cycloheximide cs 9.9
COCCCn1c(SCC(=O)Nc2ccc3c(c2)OCCO3)nnc1-c1ccoc1C	Shiga inhibitor 76, Cycloheximide cs 27, LASV entry inh inconclusive
Cc1ccc2c(c1)C(=O)C(=O)N2CCCOc1ccccc1	Cycloheximide cs 14 (no result: Marburg entry inh, LASV entry inh)
COC(=O)/C=c1/sc2n(c1=O)CCN=2	none
CC1=NN(C(N)=S)C(=O)C1N=Nc1ccccc1Cl (centres undefined)	Cycloheximide cs 18 (no result: Shiga inhibitor, Marburg entry inh, LASV entry inh)
COc1ccc(CCN=C(N)NS(=O)(=O)c2ccc3ccccc3c2)cc1	none
Cn1ccc(C(=O)OCC(=O)Nc2ccccc2)n1	none
COCc1[nH]nc2c1[C@@H](c1ccc(OC)cc1)C(C#N)=C(N)O2	none (no result: Shiga inhibitor, Cycloheximide cs, LASV entry inh)
Cc1c(N=C2NN=C(c3c[nH]c4ccccc34)CS2)c(=O)n(-c2ccccc2)n1C	none (no result: Marburg entry inh, LASV entry inh)
O=c1[nH]c(SCc2ccc(Cl)cc2)nc2ccsc12	Shiga inhibitor 62, Marburg entry inh inconclusive, Cycloheximide cs 44
COc1ccc(CNC(=O)C(=O)c2cn(CC(=O)N3CCOCC3)c3ccccc23)cc1	none (no result: Marburg entry inh, LASV entry inh)
Cc1cc(C)n(CCNC(=O)c2ccco2)n1	none
CCN(CC)c1nc2ccccc2nc1C(=O)Nc1cc(OC)c(OC)c(OC)c1	none (no result: Shiga inhibitor, Marburg entry inh, Cycloheximide cs)
O=C(N/N=C/C=C/c1ccccc1)c1ccccn1	Shiga inhibitor 68.3, Cycloheximide cs 55.1
O=S(=O)(c1cccs1)N1CN(Cc2ccc(Cl)cc2)c2nc3ccccc3nc21	Cycloheximide cs 15
Fc1ccccc1CSc1nnc(-c2ccccc2)o1	Shiga inhibitor 74.9, Marburg entry inh inconclusive, Cycloheximide cs 50.2
CS(=O)(=O)c1ccc2nc(NC(=O)CN3C(=O)C4CC=CCC4C3=O)sc2c1 (centres undefined)	Marburg entry inh inconclusive, LASV entry inh inconclusive
Cc1cc(NCCN2CCOCC2)n2nc(C)c(-c3ccccc3)c2n1	none
Cc1cc(C(C)(C)C)ccc1OCCOCCN1CCCC1	Marburg entry inh 8.2µM, LASV entry inh inconclusive
CCOc1cc(N2CCOCC2)c(OCC)cc1NC(=O)CN1CCCC(C)C1 (centres undefined)	Cycloheximide cs 14.8
Cc1ccc(-c2nnnn2C2C/C(=N\NC(N)=S)C3OCC2O3)cc1 (centres undefined)	Cycloheximide cs 20
COc1ccc(Cn2c(C3CC3)nc3ccc(NC(C)=O)cc3c2=O)cc1	Shiga inhibitor 121, Marburg entry inh inconclusive, Cycloheximide cs 57, LASV entry inh inconclusive
Cc1ccc(C(=O)CN2/C(=C(\O)c3ccccc3)C(=O)c3ccccc3S2(=O)=O)c(C)c1	Marburg entry inh inconclusive, LASV entry inh 18µM
C/C(=N/NC(=O)c1ccc2nc[nH]c2c1)c1cccs1	Shiga inhibitor 55, Marburg entry inh inconclusive, Cycloheximide cs 39, LASV entry inh inconclusive
Cc1ccc(N2CC(c3nc(-c4ccc(Cl)cc4)no3)CC2=O)cc1F (centres undefined)	none (no result: Shiga inhibitor, Marburg entry inh, Cycloheximide cs)
